# PubChem BioAssay (NCI)
# Compounds without any hit were thinned out: in the full panel of roughly 83,000, 20% have a hit.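 Testing used 96-well plates and a 48-hour single-concentration exposure. Example: -40 means 40% of the starting cells died.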 Values without a mark were called inactive. Calls of active or inactive are those of the source. How the source made its calls: active means growth percent below 10; inactive means the rest.
# Columns and labels:
# Experiment in all cases: NCI-60 one-dose screen, 48 h (100 = growth as untreated, 0 = no growth, -100 = all killed)
# Settings in all cases: 10 µM
# [1] = system: EKVX NSCLC
# [2] = system: SN12C renal
# [3] = system: UO-31 renal
# [4] = system: TK-10 renal
# [5] = system: ACHN renal
# [6] = system: CAKI-1 renal
# [7] = system: A498 renal
# [8] = system: CCRF-CEM leukemia
# [9] = system: MOLT-4 leukemia
SMILES,growth [1],growth [2],growth [3],growth [4],growth [5],growth [6],growth [7],growth [8],growth [9]
CC1=C(c2cc(-c3ccc(Cl)cc3)c(C#N)c(N)n2)C(c2ccccc2)NC(=S)N1 (stereo unspecified),98.6%,62.2%,63.5%,114%,19.6%,72.3%,137%,7.65% (active),6.11% (active)
Clc1ccc2c(N/N=C/c3c[nH]c4ccc(Br)cc34)ccnc2c1,-93% (active),-56.3% (active),-95.8% (active),-67.2% (active),-90.8% (active),-94% (active),-77% (active),-7.03% (active),-48.7% (active)
O=C(c1ccccc1)n1ccc(-c2cc3cc(Br)ccc3oc2=O)n1,-1.71% (active),27.4%,11.7%,34.7%,8.46% (active),15.2%,117%,4.71% (active),14.8%
C=C1CCC2C3(C)COC(c4c(F)cccc4F)OC3CCC2(C)C1CC(O)C1=CCOC1=O (stereo unspecified),85.7%,34.9%,50%,105%,3.02% (active),72.5%,134%,17.7%,53.7%
